# In PubChem BioAssay (NCATS):
# Records with an inconclusive call do not appear. Where a call stands in place of a potency, no number is given. Calls of active or inactive are those of the source. The call rests on the fitted dose curve; in most records, active means well fitted curve in the direction sought with a large enough effect; inconclusive means small, poorly fitted or top-dose-only effect, or another doubt; inactive means no such curve, though single readings can be large; an effect the other way counts as inactive or inconclusive.
# Legend:
# [1] = Cytometric Cell-Based qHTS for Inhibitors of the mTORC1 Signaling Pathway in MEF (Tsc2-/-, p53-/-) Cells (AID 2660);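 further: Tsc2 and p53 null MEFs carrying empty vector with compound for 24 h; percent of cells above a phospho-rpS6 to PI ratio cutoff in each well; series mostly up to about 38 µM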
# Procedure, shortened: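 Cells are plated, treated with compound for 24 hrs at 37 degree Celsius, then fixed, blocked and immunostained for phospho-rpS6 Ser235/236. Propidium iodide counterstain follows. Per-well % positive cells is derived from the PI-normalized phospho-S6 signal.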
# [2] = molecular target: DNA repair nuclease/redox regulator APEX1 (Homo sapiens) (UniProt P27695); assay: qHTS Validation Assay for Inhibitors of the Human Apurinic/apyrimidinic Endonuclease 1 (APE1) (AID 1705;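 further: TAMRA fluorescence gain over two minutes as APE1 cuts a quenched THF abasic duplex; series mostly up to about 57 µM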)
# Sequence of DNA repair nuclease/redox regulator APEX1 (Homo sapiens) (P27695 whole entry, looked up): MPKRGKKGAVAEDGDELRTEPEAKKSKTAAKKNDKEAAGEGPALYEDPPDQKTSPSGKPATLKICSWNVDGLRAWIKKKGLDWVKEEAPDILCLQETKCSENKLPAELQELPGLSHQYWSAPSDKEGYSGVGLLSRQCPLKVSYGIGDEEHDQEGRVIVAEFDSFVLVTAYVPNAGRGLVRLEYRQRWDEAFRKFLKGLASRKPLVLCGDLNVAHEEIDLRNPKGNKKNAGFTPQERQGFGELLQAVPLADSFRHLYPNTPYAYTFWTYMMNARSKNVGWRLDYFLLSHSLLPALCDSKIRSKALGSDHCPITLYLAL
# Procedure, shortened: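 Endonuclease activity of human APE1 is followed as dequenching when the enzyme incises a tetrahydrofuran abasic site in a short duplex labelled 5'-TAMRA/3'-BHQ-2 (50 nM final), after 15 min enzyme–compound preincubation at room temperature.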
# [3] = molecular target: Endonuclease 4 (Escherichia coli (strain K12)) (UniProt P0A6C1); assay: Counterscreen for APE1 Inhibitors: qHTS Validation Assay for Inhibitors of Endonuclease IV (AID 1708)
# Procedure, shortened: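 qHTS concentration-response format; LOPAC1280 tested under APE1-screen conditions. 2 nM enzyme, 15 min compound preincubation at RT, then 50 nM TAMRA/BHQ-2 abasic substrate; kinetic fluorescence read, three reads at 60 s intervals.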
# [4] = qHTS for differential inhibitors of proliferation of Plasmodium falciparum line GB4 (AID 1816); conditions: Potency: Plasmodium falciparum GB4 proliferation inhibition;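 further: potency means the concentration at half of the fitted maximal effect; parasite growth measured after 72 h incubation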
# [5] = qHTS for differential inhibitors of proliferation of Plasmodium falciparum line 3D7 (AID 1876); further: potency means the concentration at half of the fitted maximal effect
# [6] = qHTS for differential inhibitors of proliferation of Plasmodium falciparum line D10 (AID 1877);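 further: potency means the concentration at half of the fitted maximal effect; parasites grown with compound for 72 h before DNA staining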
# [7] = qHTS for differential inhibitors of proliferation of Plasmodium falciparum line W2 (AID 1883); conditions: Potency: Plasmodium falciparum W2 proliferation inhibition;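 further: potency means the concentration at half of the fitted maximal effect; parasites grown with compound for 72 h before lysis and staining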
# [8] = qHTS for differential inhibitors of proliferation of Plasmodium falciparum line HB3 (AID 1886); conditions: Potency: Plasmodium falciparum HB3 proliferation inhibition;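 further: potency means the concentration at half of the fitted maximal effect; parasites grown with compound for 72 h before SYBR Green readout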
# [9] = molecular target: ATP-dependent DNA helicase Q1 (Homo sapiens) (UniProt P46063); assay: qHTS Validation Assay for Inhibitors of RecQ-Like Dna Helicase 1 (RECQ1) (AID 2353); further: potency means the concentration at half of the fitted maximal effect
# Sequence of ATP-dependent DNA helicase Q1 (Homo sapiens) (P46063 whole entry, looked up): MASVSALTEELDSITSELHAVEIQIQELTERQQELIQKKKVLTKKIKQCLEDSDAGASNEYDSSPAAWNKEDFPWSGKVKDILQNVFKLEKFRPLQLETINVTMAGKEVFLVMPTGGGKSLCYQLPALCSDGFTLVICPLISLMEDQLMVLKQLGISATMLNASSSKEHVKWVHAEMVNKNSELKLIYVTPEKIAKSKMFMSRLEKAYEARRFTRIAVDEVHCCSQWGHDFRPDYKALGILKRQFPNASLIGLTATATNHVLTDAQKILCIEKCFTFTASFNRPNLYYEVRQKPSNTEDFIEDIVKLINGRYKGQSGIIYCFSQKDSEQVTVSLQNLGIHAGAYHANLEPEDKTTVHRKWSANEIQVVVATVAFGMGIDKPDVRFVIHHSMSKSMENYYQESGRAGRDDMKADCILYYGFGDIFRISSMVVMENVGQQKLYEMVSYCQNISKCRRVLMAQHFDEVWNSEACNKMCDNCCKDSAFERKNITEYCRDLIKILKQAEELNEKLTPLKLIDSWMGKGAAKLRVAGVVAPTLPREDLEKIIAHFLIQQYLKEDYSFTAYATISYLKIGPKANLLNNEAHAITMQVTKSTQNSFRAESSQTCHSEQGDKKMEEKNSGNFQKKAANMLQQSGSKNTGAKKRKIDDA
# Procedure, shortened: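 50 nM RECQ1T1 preincubated 15 min with compound in Tris pH 8.0 buffer with MgCl2, DTT, Tween-20 and 2.5 ug/ml poly(dI-dC); started with 200 nM TAMRA/BHQ-2 forked duplex and 2 mM ATP. Unwinding read as fluorescence (525/598 nm), two reads 2 h apart.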
# [10] = molecular target: RecQ-like DNA helicase BLM (Homo sapiens) (UniProt P54132); assay: qHTS Validation Assay for Inhibitors of Bloom's syndrome helicase (BLM) (AID 2364); further: potency means the concentration at half of the fitted maximal effect
# Sequence of RecQ-like DNA helicase BLM (Homo sapiens) (P54132 whole entry, looked up): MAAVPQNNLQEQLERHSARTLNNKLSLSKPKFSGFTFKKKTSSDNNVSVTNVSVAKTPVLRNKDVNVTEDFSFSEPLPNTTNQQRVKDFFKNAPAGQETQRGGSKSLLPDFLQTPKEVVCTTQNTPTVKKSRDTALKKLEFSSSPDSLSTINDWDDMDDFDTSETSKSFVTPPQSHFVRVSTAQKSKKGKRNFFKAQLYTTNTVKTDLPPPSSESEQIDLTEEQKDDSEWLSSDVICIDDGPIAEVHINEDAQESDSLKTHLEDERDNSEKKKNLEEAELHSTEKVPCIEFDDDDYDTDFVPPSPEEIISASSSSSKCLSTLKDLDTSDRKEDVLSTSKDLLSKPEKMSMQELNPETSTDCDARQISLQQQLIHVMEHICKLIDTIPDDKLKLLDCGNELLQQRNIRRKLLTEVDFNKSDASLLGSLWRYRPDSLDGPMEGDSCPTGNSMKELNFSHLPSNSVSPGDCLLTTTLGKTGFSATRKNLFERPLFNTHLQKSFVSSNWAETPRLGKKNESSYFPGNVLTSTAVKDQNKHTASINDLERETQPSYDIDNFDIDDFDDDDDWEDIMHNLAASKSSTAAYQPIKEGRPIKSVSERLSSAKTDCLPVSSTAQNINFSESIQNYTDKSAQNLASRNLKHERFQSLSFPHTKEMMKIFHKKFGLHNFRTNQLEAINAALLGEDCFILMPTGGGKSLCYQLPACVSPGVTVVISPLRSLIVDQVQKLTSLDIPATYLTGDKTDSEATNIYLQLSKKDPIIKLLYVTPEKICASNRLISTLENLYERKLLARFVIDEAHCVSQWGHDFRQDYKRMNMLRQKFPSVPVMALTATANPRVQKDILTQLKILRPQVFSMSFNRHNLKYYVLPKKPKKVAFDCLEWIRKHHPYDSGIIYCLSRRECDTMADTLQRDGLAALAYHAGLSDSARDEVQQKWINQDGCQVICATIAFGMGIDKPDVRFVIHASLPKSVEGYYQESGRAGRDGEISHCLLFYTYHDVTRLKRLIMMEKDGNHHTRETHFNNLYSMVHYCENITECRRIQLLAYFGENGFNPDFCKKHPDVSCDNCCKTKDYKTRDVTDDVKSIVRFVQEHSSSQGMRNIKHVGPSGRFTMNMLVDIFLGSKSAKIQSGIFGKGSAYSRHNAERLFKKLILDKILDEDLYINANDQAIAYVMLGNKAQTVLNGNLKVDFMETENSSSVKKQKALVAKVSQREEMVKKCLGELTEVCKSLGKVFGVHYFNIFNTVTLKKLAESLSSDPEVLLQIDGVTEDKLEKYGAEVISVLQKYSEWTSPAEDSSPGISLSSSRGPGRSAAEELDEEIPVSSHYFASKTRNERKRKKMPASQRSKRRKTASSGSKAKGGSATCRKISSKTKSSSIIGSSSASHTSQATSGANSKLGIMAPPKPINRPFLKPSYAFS
# Procedure, shortened: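 Forked 20-bp duplex substrate (200 nM, TAMRA/BHQ-2) plus 2 mM ATP added after 15 min compound preincubation with 50 nM enzyme, pH 8.0, poly(dI-dC) 2.5 ug/ml. Strand separation followed by fluorescence (525/598 nm) over 2 h, normalized to enzyme-free and DMSO controls.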
# [11] = High Content Imaging Cell-Based qHTS for Inhibitors of the mTORC1 Signaling Pathway in MEF (Tsc2-/-, p53-/-) Cells (AID 2666);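 further: percent of cells scored positive for phospho-rpS6 Ser235/236 immunostaining by imaging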; further: potency means the concentration at half of the fitted maximal effect
# Procedure, shortened: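 Cells were plated, dosed with compound after 24 hrs, and incubated another 24 hrs at 37 degree Celsius. Fixed cells were immunostained for phospho-rpS6 Ser235/236 and counterstained, and the normalized signal was scored as % active cells against rapamycin and DMSO controls.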
smiles,measurement,setting,value
Nc1ncnc2c1ncn2[C@@H]1O[C@H](COP(=O)(O)CP(=O)(O)OP(=O)(O)O)[C@@H](O)[C@H]1O,outcome,[1],inactive
N#C/C(=C\c1c[nH]c2ccccc12)C(=O)c1ccc(O)c(O)c1,Potency,[2],inactive
same,Potency,[3],inactive
same,Potency,[4],12.6 µM (active)
same,Potency,[5],12.6 µM (active)
same,Potency,[6],15.8 µM (active)
same,Potency,[7],8.91 µM (active)
same,Potency,[8],12.6 µM (active)
same,Potency,[9],8.91 µM (active)
same,Potency,[10],11.2 µM (active)
same,outcome,[1],inactive
same,Potency,[11],inactive
CN1CC(=O)N/C1=N/C(=O)Nc1cccc(Cl)c1,outcome,[1],inactive
CCC1C(=O)OCC1Cc1cncn1C (stereo not given),outcome,[1],inactive
same,Potency,[11],inactive
CO/S(=N\S(=O)(=O)c1ccc(Cl)cc1)c1ccc([N+](=O)[O-])cc1 (stereo not given),outcome,[1],inactive
COc1ccccc1N1CCN(CCN(C(=O)c2ccc(I)cc2)c2ccccn2)CC1,outcome,[1],inactive
same,Potency,[11],inactive
CCCCCCCCc1ccc(-c2ccc(C(=O)O)cc2)cc1,outcome,[1],inactive
same,Potency,[11],inactive
OC[C@H]1O[C@@H](n2cnc3c(NC4CCCC4)ncnc32)[C@H](O)[C@@H]1O,outcome,[1],inactive
Clc1ccc(N2CCN(Cc3cc4ccccn4n3)CC2)cc1,outcome,[1],inactive
same,Potency,[11],inactive
Cc1cc2c(cc1Cl)N(C(=O)Nc1ccc(Oc3cccnc3C)nc1)CC2,outcome,[1],inactive
same,Potency,[11],inactive
CCCC1(C)C(C#N)(C#N)C1(C#N)C#N,Potency,[11],inactive
COc1ccc2c(c1)CCC1C2CC[C@@]2(C)C1CC[C@@H]2NCCCCCCN1C(=O)CCC1=O (stereo not given in full),outcome,[1],inactive
same,Potency,[11],inactive
N#C/C(=C\c1ccc(-c2cc(Cl)ccc2Cl)o1)C(=O)Nc1cccc2ncccc12,Potency,[11],inactive
Nc1nc(Nc2ccccc2)nc2c1ncn2[C@@H]1O[C@H](CO)[C@@H](O)[C@H]1O,outcome,[1],inactive
same,Potency,[11],inactive
C=C[C@H]1CN2CC[C@@H]1C[C@@H]2[C@@H](O)c1ccnc2ccc(OC)cc12,outcome,[1],inactive
same,Potency,[11],inactive
CNC(=O)[C@H]1O[C@@H](n2cnc3c(NCc4ccc(N)cc4)ncnc32)[C@H](O)[C@@H]1O,outcome,[1],inactive
same,Potency,[11],inactive
Cc1cc(NC2CCCCC2)nc(-n2nc(C)cc2C)n1,outcome,[1],inactive
same,Potency,[11],inactive
NC(=O)C1=CN(C2OC(COP(=O)(O)OP(=O)(O)OC[C@H]3O[C@@H](n4cnc5c(N)ncnc54)[C@H](OP(=O)(O)O)[C@@H]3O)C(O)C2O)C=CC1 (stereo not given in full),outcome,[1],inactive
same,Potency,[11],inactive
Cc1nc2sccn2c(=O)c1CCN1CCC(=C(c2ccccc2)c2ccc(F)cc2)CC1,outcome,[1],inactive
same,Potency,[11],inactive
O=C1NC(=O)/C(=C/c2ccc(-c3ccc(F)cc3O)o2)S1,outcome,[1],inactive
same,Potency,[11],inactive
CN1C2CC(OC(=O)[C@H](CO)c3ccccc3)CC1C1OC12 (stereo not given in full),outcome,[1],inactive
same,Potency,[11],inactive
O=C1NC(=O)/C(=C/c2ccc3nccnc3c2)S1,Potency,[11],inactive
CSc1ccccc1N1CCN(CCCCCC(=O)NC2CCCc3ccccc32)CC1 (stereo not given),outcome,[1],inactive
same,Potency,[11],inactive
CC(C)NC[C@@H](O)c1ccc(O)c(O)c1,Potency,[11],inactive
NC[C@H]1O[C@@H](n2cnc3c(N)ncnc32)[C@H](O)[C@@H]1O,outcome,[1],inactive
same,Potency,[11],inactive
C[N+]1(C)C2CC(OC(=O)[C@H](CO)c3ccccc3)CC1C1OC12 (stereo not given in full),outcome,[1],inactive
same,Potency,[11],inactive
O=[N+]([O-])c1ccc2c(c1)S(=O)(=O)C=C2,Potency,[11],inactive
NS(=O)(=O)C#Cc1ccccc1,Potency,[11],inactive
C#C[C@]1(O)CC[C@H]2[C@@H]3CCC4=Cc5oncc5CC4(C)[C@H]3CCC21C (stereo not given in full),outcome,[1],inactive
same,Potency,[11],inactive
Cc1ccc(S(=O)(=O)/C=C/C#N)cc1,outcome,[1],inactive
same,Potency,[11],inactive
C[N+](C)(C)CCOP(=O)(O)OP(=O)([O-])OC[C@H]1O[C@@H](n2ccc(N)nc2=O)[C@H](O)[C@@H]1O,outcome,[1],inactive
same,Potency,[11],inactive
CC(C)ON([C@@H](C(=O)NO)C(C)C)S(=O)(=O)c1ccc(-c2ccccc2)cc1,outcome,[1],inactive
same,Potency,[11],inactive
CO/N=C(\C(=O)N[C@@H]1C(=O)N2C(C(=O)O)=C(COC(C)=O)CS[C@H]12)c1csc(N)n1,outcome,[1],inactive
same,Potency,[11],inactive
O=C(O)CC1CC(c2ccccc2)=NO1 (stereo not given),outcome,[1],inactive
same,Potency,[11],inactive
CC(C)CC(NP(=O)(O)O[C@@H]1O[C@@H](C)[C@H](O)[C@@H](O)[C@H]1O)C(=O)NC(Cc1c[nH]c2ccccc12)C(=O)O (stereo not given in full),outcome,[1],inactive
same,Potency,[11],inactive
CCCCC#Cc1nc(NC)c2ncn([C@@H]3O[C@H](CO)[C@@H](O)[C@H]3O)c2n1,outcome,[1],inactive
same,Potency,[11],inactive
N=c1ccn2c(n1)O[C@H]1[C@H](O)[C@@H](CO)O[C@H]12,Potency,[11],inactive
C=CC(C)=C[C@@]1(C)SC(=O)C(C)=C1O,outcome,[1],inactive
same,Potency,[11],inactive
O=P(O)(O)C(Cl)(Cl)P(=O)(O)O,outcome,[1],inactive
same,Potency,[11],inactive
Nc1ncnc2c1c(I)cn2[C@@H]1C[C@H](N)[C@@H](O)[C@H]1O,outcome,[1],inactive
same,Potency,[11],inactive
CCOC(=O)N1CCN(/[N+]([O-])=N/Oc2ccc([N+](=O)[O-])cc2[N+](=O)[O-])CC1,Potency,[11],13.1 µM (active)
Nc1nc(SCc2ccc([N+](=O)[O-])cc2)c2ncn([C@@H]3O[C@H](CO)[C@@H](O)[C@H]3O)c2n1,outcome,[1],inactive
same,Potency,[11],inactive
CC(N)C(=O)OC(C)(C)Cc1ccc(Cl)cc1 (stereo not given),outcome,[1],inactive
same,Potency,[11],inactive
O=C(c1ccc(Cl)cc1)N1CCN(c2ccc([N+](=O)[O-])c3ncccc23)CC1,outcome,[1],inactive
same,Potency,[11],inactive
